Test results from PubChem BioAssay AID1671190 (National Center for Advancing Translational Sciences (NCATS), 2021).
The whole screen tested about 580,000 compounds, of which about 6,100 (1.1%) were called active. Not shown: some 15% with an inconclusive outcome. Shown is part of a subset that was picked to be rich in actives. A number with no mark means an inactive call. Calls come from the whole dose curve; as a rule, active = well fitted inhibition curve with a large enough effect; inconclusive = small, poorly fitted or top-dose-only effect, or another doubt; inactive = no such curve, though single readings can be large or run the other way.

target: Polyunsaturated fatty acid lipoxygenase ALOX12 (Homo sapiens) (UniProt P18054); assay: Primary qHTS assay for inhibitors of human arachidonate 12S-lipoxygenase (ALOX12): Round 2; details: purified 12hLO, xylenol orange hydroperoxide absorbance; series mostly up to 108 µM; activity change, negative = inhibition: at the top concentration
From the text: Assay Provider: Theodore R. Holman Ph.D. University of California, Santa Cruz, California Human lipoxygenase 12hLO is a member of the closely related lipoxygenase family of enzymes which catalyze the site-specific oxidation of arachidonic acid to various hormone precursor molecules and as such is a candidate for drug development in a variety of disease areas, such as cancer and inflammation. Inhibition of 12hLO activity was screened by utilizing arachidonic acid as a substrate. The extent of hydroperoxide product formation was measured by a secondary chromogenic reaction in which xylenol orange (XO, Sigma-Aldrich, cat. number 39,818-7) reacts with the ferric ions produced from the reaction between the hydroperoxide and ferrous ions. The Fe (III)-XO complex is characterized with red-shifted absorbance at 560 nm. A purified preparation of human 12hLO was supplied by Dr. Holman laboratory, University of California, Santa Cruz.
PROTOCOL TABLE SEQUENCE No. (e.g., 1, 2, 3, etc.); […] (e.g., Cells, Incubation, Reagent, etc.); VALUE; DESCRIPTION 1; Enzyme; 3 uL; 150 nM 12hLO enzyme solution dispensed in 1536-well Greiner black, clear bottom plates. 2; Compound; 23 nL; compounds and controls were added. 3; Incubate; 15 min; room temperature. 4; Substrate; 1 uL; 40 uM arachidonic acid (final concentration). 5; Incubate; 30 min; room temperature. 6; Reagent; 4 uL; Fe-XO solution was added to each well. 7; Incubation; 30 min; room temperature 8; Detector; absorbance; Read 1 at 405 nm absorbance using ViewLux (Perkin-Elmer) CCD imager. 9; Detector; absorbance; Read 2 at 573 nm absorbance using ViewLux (Perkin-Elmer) CCD imager. NOTES (numbers refer to sequence above) 1; 150 nM 12hLO (final concentration) in buffer solution (25 mM Hepes, 0.01% Triton X-100, pH 7.0) was dispensed in columns 1, 2, 5-48. Column 1 is neutral (100% activity). Buffer only was dispensed in columns 3 and 4 as no enzyme negative controls. The plates were covered with metal lids with gas-exchange holes. 2; Compounds were pin transferred via a Kalypsys Pin Tool (Wako USA) in column 5-48. Control compound was transferred in column 2, titration of nordihydroguaiaretic acid (NDGA, Sigma-Aldrich, N5023) with top concentration of 20 mM in DMSO then 1:3 dilution in duplicate. Dilution factor of 23 nL into 4 uL final assay volume. 3; Covered assay plates were incubated for 15 min at room temperature. 4; Substrate was added to start the reaction; 40 uM arachidonic acid (Sigma-Aldrich, St. Louis, MO) was dispensed throughout the plate. 6; Chromogenic detection reagent solution (divalent iron/xylenol orange, Fe-XO) was added to each well: 200 uM xylenol orange, 300 uM ferrous ammonium sulfate prepared freshly in 50 mM sulfuric acid. 8, 9; Two absorbance readouts were obtained at 405 nm and at 573 nm using a ViewLux high-throughput CCD plate imager (Perkin-Elmer). The 573 to 405 (Read 2 / Read 1) absorbance ratio was used to compute reaction progress.
% is set by controls: 0 for no effect and ±100 for the full control effect; potency is the fitted concentration of half-maximal effect.

Polyunsaturated fatty acid lipoxygenase ALOX12 (Homo sapiens), sequence (P18054 whole entry, looked up): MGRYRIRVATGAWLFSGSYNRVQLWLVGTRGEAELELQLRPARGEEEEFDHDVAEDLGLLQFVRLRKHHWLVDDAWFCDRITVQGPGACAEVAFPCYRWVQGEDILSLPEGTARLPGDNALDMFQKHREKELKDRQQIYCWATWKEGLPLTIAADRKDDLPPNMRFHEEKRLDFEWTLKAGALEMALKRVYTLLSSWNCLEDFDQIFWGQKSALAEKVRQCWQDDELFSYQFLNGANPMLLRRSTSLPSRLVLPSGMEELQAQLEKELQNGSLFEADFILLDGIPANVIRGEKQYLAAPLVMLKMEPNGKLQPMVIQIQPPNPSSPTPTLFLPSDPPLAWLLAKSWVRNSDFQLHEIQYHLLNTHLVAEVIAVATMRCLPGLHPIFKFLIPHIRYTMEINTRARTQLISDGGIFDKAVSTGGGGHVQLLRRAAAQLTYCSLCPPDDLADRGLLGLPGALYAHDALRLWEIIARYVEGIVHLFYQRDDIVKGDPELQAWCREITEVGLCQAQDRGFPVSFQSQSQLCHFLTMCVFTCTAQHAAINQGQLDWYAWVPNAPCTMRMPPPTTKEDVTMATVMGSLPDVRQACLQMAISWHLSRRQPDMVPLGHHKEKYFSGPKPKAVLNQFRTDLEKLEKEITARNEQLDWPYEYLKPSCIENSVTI

Going from `COc1cc2c(cc1Oc1cccc(N(C)C)c1)NC(=O)C21CCN(c2cnccn2)CC1` to `CC(C)(C)c1nc(CN2CCC3(CC2)C(=O)Nc2ccccc23)no1`, the “activity change, negative = inhibition” value rises from -25.7% to 24.8%.

First: COc1ccc(CC(=O)N2CCN(CC(=O)NC(N)=O)CC2)cc1
Second: COC(=O)C1=C(c2ccc3ccccc3c2)C[C@@H]2CC[C@H]1N2C(=O)NCCO
The “activity change, negative = inhibition” value of the first is lower: -0.17% for the first, 6.64% for the second.

Compared with `Cc1ncc2c(n1)C[C@@H]1CC[C@H]2N1S(=O)(=O)c1ccc(F)cc1`, `O=C(Cc1ccccc1)N1[C@H]2CC[C@@H]1c1cnc(-c3ccc(F)cc3)nc1C2` is lower in “activity change, negative = inhibition” value: 5.01% for the first, -12.1% for the second.

Going from `Cc1ncoc1C(=O)NCC1=C(c2cccc3ccccc23)C[C@@H]2CC[C@H]1N2Cc1ccco1` to `O=c1c2ccccc2nc(/C=C/c2ccc(F)cc2)n1-c1ccccc1O`, the “activity change, negative = inhibition” value rises from -20.5% to -4.15%.

Going from `CN(C)C(=O)Oc1ccc2c(=O)c(-c3ccc(Br)cc3)c(C(F)(F)F)oc2c1` to `Cc1ccc(-n2c(/C=C/c3cccc(C(F)(F)F)c3)nc3ccccc3c2=O)cc1`, the “activity change, negative = inhibition” value rises from -27.7% to 4.27%.

Compared with `O=C(c1ccc2c(c1)CCO2)N1C[C@@H](c2ccc(F)cc2)[C@@H]2[C@H]1C1CCN2CC1`, `N#Cc1cccc(NC(=O)NC[C@H]2C[C@@H]3CCN2C[C@@H]3CN2CCN(c3ncccn3)CC2)c1` is higher in “activity change, negative = inhibition” value: -0.3% for the first, 0.779% for the second.

First: Cc1cc(C)cc(CN2CCC3(CCNCC3)C2)c1
Second: CC(C)C(=O)N1CCC2(CC1)NCc1ccccc1-n1ccnc12
The “activity change, negative = inhibition” value of the first is higher: 51.5% for the first, 14.6% for the second.

First: CCC(CC)c1cc([C@H]2CN3CC[C@H]2C[C@@H]3CNS(=O)(=O)Cc2ccccc2)nc(-c2ccncc2)n1
Second: c1cncc(CNCCc2c[nH]c3ccccc23)c1
The “activity change, negative = inhibition” value of the first is higher: 38.2% for the first, -6.92% for the second.

Compared with `CCC(=O)CC(c1ccc([N+](=O)[O-])cc1)c1c(O)c2ccccc2oc1=O` (configuration not stated), `O=c1oc2ccccc2c(O)c1C(c1ccccc1O)c1c(O)c2ccccc2oc1=O` is lower in “activity change, negative = inhibition” value: 42.5% for the first, -16.9% for the second.

Compared with `COc1ccc(CC(=O)N2C[C@@H]3CC[C@H](C2)N(CC2CCC2)C3)c(OC)c1`, `c1cncc(CNC2=NCCC2)c1` is lower in “activity change, negative = inhibition” value: 4.55% for the first, -16.5% for the second.

First: C#C[C@H]1CN2CC[C@H]1C[C@@H]2CNC(=O)C1CC1
Second: Cc1nc(-c2ccc(N(C)C)cc2)cc([C@H]2CN3CC[C@H]2C[C@@H]3CNC(=O)C2CCC2)n1
The “activity change, negative = inhibition” value of the first is lower: 32.6% [at 176 µM] for the first, 33.5% [at 176 µM] for the second.

First: COc1ccc(-c2cc([C@H]3CN4CC[C@H]3C[C@@H]4COC(=O)NC(C)C)nc(C)n2)cc1
Second: Cn1nc(-c2ccc(F)cc2)cc1[C@H]1CN2CC[C@H]1C[C@@H]2CNCc1ccccn1
The “activity change, negative = inhibition” value of the first is lower: -0.937% [at 176 µM] for the first, 99.3% [at 176 µM] for the second.

Compared with `Cn1nc(-c2cccs2)cc1[C@H]1CN2CC[C@H]1C[C@@H]2CNC(=O)Nc1ccccc1`, `COc1ccccc1-c1cc([C@H]2CN3CC[C@H]2C[C@@H]3CNCc2cccc(C#N)c2)n(C)n1` is higher in “activity change, negative = inhibition” value: 26.6% [at 176 µM] for the first, 101% [at 176 µM] for the second.

Going from `COc1cc2c(cc1OCc1ccccc1)NC(=O)C21CCN(CCC(C)C)CC1` to `COc1cc2c(cc1-c1ccncc1)NC(=O)C21CCN(C(C)=O)CC1`, the “activity change, negative = inhibition” value falls from 19% [at 176 µM] to -24% [at 176 µM].

Going from `COc1cc2c(cc1OC1CCCC1)NC(=O)C21CCN(c2nccs2)CC1` to `COc1cccc(Nc2cc3c(cn2)CN(C)CCN3C)c1`, the “activity change, negative = inhibition” value rises from 0.589% [at 176 µM] to 17.4% [at 176 µM].

First: C=CCN(C)C[C@H]1CN2CC[C@H]1C[C@@H]2CNC(=O)Nc1cccc(SC)c1
Second: Cc1ccc2c(n1)N(C)[C@H](CO)CCN(C1CCCC1)C2
The “activity change, negative = inhibition” value of the first is lower: 14.9% [at 176 µM] for the first, 18.6% [at 176 µM] for the second.

For `C#C[C@H]1CN2CC[C@H]1C[C@@H]2COC(=O)Nc1cc(OC)cc(OC)c1`, the Potency was 50.1 µM (active).
`C=C(C)C1(CCCC)C(=O)NC(=S)NC1=O` was tested, and the Potency was 44.7 µM (active).
`CC(=O)NCC1=C(c2ccc3ccccc3c2)C[C@@H]2CC[C@H]1N2Cc1ccco1` was tested, and the Potency was 28.2 µM (active).
With `COc1cccc(N2C(=O)NC(=O)/C(=C\c3ccc([N+](=O)[O-])s3)C2=O)c1` the Potency was 44.7 µM (active).
With `O=C1NC(=O)N(c2ccccc2)C(=O)/C1=C/c1ccc([N+](=O)[O-])s1` the Potency was 39.8 µM (active).
With `O=c1c2ccccc2nc(/C=C/c2ccco2)n1-c1ccccc1O` the Potency was 35.5 µM (active).
With `Cc1ccc(C(c2c(O)c3ccccc3oc2=O)c2c(O)c3ccccc3oc2=O)cc1` the Potency was 12.6 µM (active).
With `ClCc1cccnc1` the Potency was 11.2 µM (active).
In the case of `CCOCCc1c(O)[nH]c(=S)[nH]c1=O`, the Potency was 14.1 µM (active).

Compound `O=[S+]1([O-])NC2(CCN(CC3CCOCC3)C2)COc2ccncc21` (configuration not stated) has an activity change, negative = inhibition of 3.45% [at 6.33 µM].
